# Measurements published in PubChem BioAssay (NCATS).
# Records with an inconclusive call do not appear. Entries that show only a call come without a potency. Values without a mark were called inactive. Activity calls are given as the source filed them. Calls come from the whole dose curve.
# Legend:
# [1] = Primary qHTS for Huh7 cytotoxicity: counterscreen for inhibitors of MERS-S pseudotyped particle cell entry (AID 1479147)
# [2] = Primary qHTS for inhibitors of MERS-S pseudo-typed particle cell entry (AID 1479149); note: nearly all actives have a fitted effect of over 60% in size; note: potency is the fitted concentration of half-maximal effect
# [3] = Primary qHTS for Vero E6 cytotoxicity: counterscreen for inhibitors of SARS-S pseudo-typed particle cell entry (AID 1479150)
# [4] = Primary qHTS for inhibitors of SARS-S pseudo-typed particle cell entry (AID 1479145); note: nearly all actives have a fitted effect of over 45% in size
# [5] = Confirmatory qHTS for VERO E6 Cytotoxicity Assay: Counterscreen for SARS-CoV-2 CPE Assay (AID 1508605); note: nearly all actives have a fitted effect of over 60% in size; note: potency is the fitted concentration of half-maximal effect
# [6] = Confirmatory qHTS for activators (rescue) of SARS-CoV-2 Cytopathic Effect (CPE) (AID 1508606); settings: Vero E6 SARS-CoV-2 CPE rescue, viability luminescence; note: potency is the fitted concentration of half-maximal effect; nearly all actives have a fitted effect of over 70% in size
smiles,measurement,setting,value
CCS(=O)(=O)CCn1c([N+](=O)[O-])cnc1C,Potency,[1],inactive
same,Potency,[2],inactive
same,Potency,[3],inactive
O=C(O)CN(CCN(CC(=O)O)CC(=O)O)CCN(CC(=O)O)CC(=O)O,Potency,[1],inactive
same,Potency,[2],inactive
same,Potency,[3],inactive
CC(C)[C@H]1C(=O)N2CCC[C@H]2[C@]2(O)O[C@](NC(=O)[C@@H]3C[C@@H]4c5cccc6[nH]cc(c56)C[C@H]4N(C)C3)(C(C)C)C(=O)N12,Potency,[4],inactive
same,Potency,[1],inactive
same,Potency,[3],inactive
Cc1cc(OI)c(C(C)C)cc1-c1cc(C(C)C)c(OI)cc1C,Potency,[4],inactive
same,Potency,[1],inactive
same,Potency,[3],inactive
NCC[C@H](O)C(=O)N[C@@H]1C[C@H](N)[C@@H](O[C@H]2O[C@H](CN)[C@@H](O)[C@H](O)[C@@H]2O)[C@H](O)[C@@H]1O[C@H]1O[C@H](CO)[C@@H](O)[C@H](N)[C@@H]1O,outcome,[1],inactive [at 0.573 µM]
same,outcome,[2],inactive [at 0.573 µM]
COc1ccc2c(c1)c(CC(=O)OC/C=C(\C)CC/C=C(\C)CCC=C(C)C)c(C)n2C(=O)c1ccc(Cl)cc1,Potency,[1],inactive
same,Potency,[2],inactive
same,Potency,[3],inactive
O=C1CN(/N=C/c2ccc([N+](=O)[O-])o2)C(=O)N1,Potency,[4],inactive
same,Potency,[3],inactive
COC(=O)C1=C(C)NC(C)=C(C(=O)OCC(C)=O)C1c1ccccc1[N+](=O)[O-] (stereo not drawn),Potency,[1],inactive
same,Potency,[2],inactive
same,Potency,[3],inactive
CO[C@@H]1[C@@H](OC(N)=O)[C@@H](O)[C@H](Oc2ccc3c(O)c(NC(=O)c4ccc(O)c(CC=C(C)C)c4)c(=O)oc3c2C)OC1(C)C,Potency,[4],inactive
same,Potency,[1],inactive
same,Potency,[3],inactive
O=C(/C=C/c1ccccc1)OCc1ccccc1,Potency,[1],inactive
same,Potency,[2],inactive
same,Potency,[3],inactive
COC(=O)c1ccc(O)cc1,Potency,[1],inactive
same,Potency,[2],inactive
same,Potency,[3],inactive
O=C(NCCO[N+](=O)[O-])c1cccnc1,Potency,[1],inactive
same,Potency,[2],inactive
same,Potency,[3],inactive
O=C(C1CCCCC1)N1CC(=O)N2CCCc3ccccc3C2C1 (stereo not drawn),Potency,[1],inactive
same,Potency,[2],inactive
same,Potency,[3],inactive
Cc1c(C)c2c(c(C)c1O)CCC(C)(COc1ccc(CC3SC(=O)NC3=O)cc1)O2 (stereo not drawn),Potency,[1],inactive
same,Potency,[2],25.1 µM (active)
same,Potency,[3],inactive
CCN1C(=O)NC(c2ccccc2)C1=O (stereo not drawn),Potency,[1],inactive
same,Potency,[2],inactive
same,Potency,[3],inactive
CC(=O)[C@H]1CC[C@H]2[C@@H]3C[C@H](C)C4=CC(=O)CC[C@]4(C)[C@H]3[C@@H](O)C[C@]12C,Potency,[1],inactive
same,Potency,[2],inactive
same,Potency,[3],inactive
CCCNC(C)C(=O)Nc1c(C)csc1C(=O)OC (stereo not drawn),Potency,[1],inactive
same,Potency,[2],inactive
same,Potency,[3],inactive
Cc1c(N(C)CS(=O)(=O)O)c(=O)n(-c2ccccc2)n1C,Potency,[1],inactive
same,Potency,[2],inactive
same,Potency,[3],inactive
CCOc1ccc(NS(=O)(=O)c2ccc(N)cc2)nn1,Potency,[1],inactive
same,Potency,[2],inactive
same,Potency,[3],inactive
CCCCC(CC)CNC(=O)CC(C)OC(=O)CCC(=O)O (stereo not drawn),Potency,[1],inactive
same,Potency,[2],inactive
same,Potency,[3],inactive
NCCCNCCSP(=O)(O)O,outcome,[1],inactive [at 11.4 µM]
same,outcome,[2],inactive [at 11.4 µM]
same,"activity change, negative = cytotoxicity",[3],2.55% [at 11.4 µM]
CCCCC[C@H](O)/C=C/[C@@H]1[C@H]2C/C(=C/CCCC(=O)O)O[C@H]2C[C@H]1O,Potency,[1],inactive
same,Potency,[2],inactive
same,Potency,[3],inactive
CCCCCCNC(=O)n1cc(F)c(=O)[nH]c1=O,Potency,[1],inactive
same,Potency,[2],5.01 µM (active)
same,Potency,[3],inactive
CN(C)C(=O)Oc1ccc[n+](C)c1,Potency,[1],inactive
same,Potency,[2],inactive
same,Potency,[3],inactive
O=C(NCC(O)CO)c1c(I)c(C(=O)NCC(O)CO)c(I)c(N(CCO)C(=O)CO)c1I (stereo not drawn),Potency,[1],inactive
same,Potency,[2],inactive
same,Potency,[3],inactive
O=C(OOC(=O)c1ccccc1)c1ccccc1,Potency,[1],inactive
same,Potency,[2],inactive
same,Potency,[3],inactive
CO/N=C(/C(=O)N[C@@H]1C(=O)N2C(C(=O)[O-])=C(C[n+]3ccn4ncccc43)CS[C@H]12)c1nsc(N)n1,Potency,[1],inactive
same,Potency,[2],inactive
same,Potency,[3],inactive
Cc1c(C(=O)O)c(O)cc2c1C(=O)c1c(O)c([C@@H]3O[C@H](CO)[C@@H](O)[C@H](O)[C@H]3O)c(O)c(O)c1C2=O,Potency,[1],inactive
same,Potency,[2],inactive
same,Potency,[3],inactive
Clc1cccc(Cl)c1NC1=NCCN1,Potency,[1],inactive
same,Potency,[2],inactive
same,Potency,[3],inactive
CC(N=C(NC#N)Nc1ccncc1)C(C)(C)C (stereo not drawn),Potency,[1],inactive
same,Potency,[2],inactive
same,Potency,[3],inactive
CC(C)[C@H](N)C(=O)OCCOCn1cnc2c(=O)[nH]c(N)nc21,Potency,[1],inactive
same,Potency,[2],inactive
same,Potency,[3],inactive
C=CCN1CCc2nc(N)sc2CC1,Potency,[1],inactive
same,Potency,[2],inactive
same,Potency,[3],inactive
CCOC(=O)C1=C[C@@H](OC(CC)CC)[C@H](NC(C)=O)[C@@H](N)C1,Potency,[1],inactive
same,Potency,[2],inactive
same,Potency,[3],inactive
CC(C)(Sc1cc(C(C)(C)C)c(O)c(C(C)(C)C)c1)Sc1cc(C(C)(C)C)c(O)c(C(C)(C)C)c1,Potency,[1],inactive
same,Potency,[2],inactive
same,Potency,[3],inactive
CC(C)(C)NCC(O)c1cc(O)cc(O)c1 (stereo not drawn),Potency,[1],inactive
same,Potency,[2],inactive
same,Potency,[3],inactive
COc1c(N2C[C@@H]3CCCN[C@@H]3C2)c(F)cc2c(=O)c(C(=O)O)cn(C3CC3)c12,Potency,[1],inactive
same,Potency,[2],inactive
same,Potency,[3],inactive
Cc1ccnc(NS(=O)(=O)c2ccc(N)cc2)n1,Potency,[1],inactive
same,Potency,[2],inactive
same,Potency,[3],inactive
NCc1ccc(S(N)(=O)=O)cc1,Potency,[1],inactive
same,Potency,[2],inactive
same,Potency,[3],inactive
C[C@@H]1O[C@@H]1P(=O)(O)O,Potency,[1],inactive
same,Potency,[2],inactive
same,Potency,[3],inactive
CC(C)CN(C[C@@H](OP(=O)(O)O)[C@H](Cc1ccccc1)NC(=O)O[C@H]1CCOC1)S(=O)(=O)c1ccc(N)cc1,Potency,[1],inactive
same,Potency,[2],inactive
same,Potency,[3],inactive
COc1ccc(C(=O)c2ccccc2O)c(O)c1,Potency,[1],inactive
same,Potency,[2],inactive
same,Potency,[3],inactive
C=CC1=C(C(=O)O)N2C(=O)[C@@H](NC(=O)/C(=N\O)c3csc(N)n3)[C@H]2SC1 (stereo in doubt),Potency,[1],inactive
same,Potency,[2],inactive
same,Potency,[3],inactive
COC(=O)CCCCC(CCSS/C(CCO)=C(\C)N(C=O)Cc1cnc(C)nc1N)SC(C)=O (stereo not drawn),Potency,[1],inactive
same,Potency,[2],inactive
same,Potency,[3],inactive
CC(CCc1ccc(O)cc1)NCCc1ccc(O)c(O)c1 (stereo not drawn),Potency,[1],inactive
same,Potency,[2],inactive
same,Potency,[3],inactive
CC(C)[C@H](N)C(=O)OCC(CO)OCn1cnc2c(=O)[nH]c(N)nc21 (stereo partly drawn),Potency,[1],inactive
same,Potency,[2],inactive
same,Potency,[3],inactive
O=C(CCBr)N1CCN(C(=O)CCBr)CC1,Potency,[1],inactive
same,Potency,[2],inactive
same,Potency,[3],inactive
CC12CCC(CC1)C(C)(C)O2,Potency,[1],inactive
same,Potency,[2],inactive
same,Potency,[3],inactive
O=c1[nH]c(=O)n([C@H]2C[C@H](O)[C@@H](CO)O2)cc1F,Potency,[2],inactive
same,Potency,[3],inactive
CC(C)(C)CC(C)(C)c1ccc(OCCOCC[N+](C)(C)Cc2ccccc2)cc1,Potency,[1],inactive
same,Potency,[3],inactive
CNCCCC12CCC(c3ccccc31)c1ccccc12,Potency,[1],inactive
same,Potency,[3],inactive
same,Potency,[5],inactive
CCN(CC)C(C)CN1c2ccccc2Sc2ccccc21 (stereo not drawn),Potency,[1],inactive
same,Potency,[3],inactive
NC(N)=NS(=O)(=O)c1ccc(N)cc1,Potency,[1],inactive
same,Potency,[3],inactive
Nc1ncn([C@H]2C[C@H](O)[C@@H](CO)O2)c(=O)n1,Potency,[1],inactive
same,Potency,[3],inactive
CCOC(=O)C1=C(COCCN)NC(C)=C(C(=O)OC)C1c1ccccc1Cl (stereo not drawn),Potency,[1],inactive
same,Potency,[2],inactive
same,Potency,[3],inactive
same,Potency,[5],inactive
CN(C)c1ccc2nc3ccc(=[N+](C)C)cc-3sc2c1,Potency,[2],7.08 µM (active)
O=C(O[C@H]1CN2CCC1CC2)N1CCc2ccccc2[C@@H]1c1ccccc1,Potency,[1],inactive
same,Potency,[3],inactive
C#CCC(Cc1cnc2nc(N)nc(N)c2n1)c1ccc(C(=O)N[C@@H](CCC(=O)O)C(=O)O)cc1 (stereo partly drawn),Potency,[2],inactive
Cc1cc(C(C#N)c2ccc(Cl)cc2)c(Cl)cc1NC(=O)c1cc(I)cc(I)c1O (stereo not drawn),Potency,[2],20 µM (active)
CCOc1ccc2nc3cc(N)ccc3c(N)c2c1,Potency,[1],inactive
same,Potency,[3],inactive
CN(C)CCOc1ccc(/C(=C(/CCCl)c2ccccc2)c2ccccc2)cc1,Potency,[1],inactive
same,Potency,[3],inactive
N#Cc1ccc2c(c1)N(CCCN1CCC(O)CC1)c1ccccc1S2,Potency,[1],inactive
same,Potency,[3],inactive
same,Potency,[5],inactive
same,Potency,[6],11.2 µM (active)
Cc1ccc(Nc2nccc(N(C)c3ccc4c(C)n(C)nc4c3)n2)cc1S(N)(=O)=O,Potency,[1],inactive
same,Potency,[3],inactive
CC(=O)OCC(=O)[C@H]1CC[C@H]2[C@@H]3CCC4=CC(=O)CC[C@]4(C)[C@H]3CC[C@]12C,Potency,[1],inactive
same,Potency,[3],inactive
CN1CCN(C(c2ccccc2)c2ccc(Cl)cc2)CC1 (stereo not drawn),Potency,[1],inactive
same,Potency,[3],inactive
same,Potency,[5],inactive
CNCCCCOc1ccccc1Cc1ccccc1,Potency,[3],inactive
same,Potency,[5],inactive
O=C(OCc1ccccc1)c1ccccc1,Potency,[1],inactive
same,Potency,[3],inactive
C[n+]1c2cc(N)ccc2cc2ccc(N)cc21 (tested in a mixture with another compound),Potency,[2],7.94 µM (active)
OCCN1CCN(CC/C=C2/c3ccccc3Sc3ccc(C(F)(F)F)cc32)CC1,Potency,[3],inactive
C=C1[C@H](CO)[C@@H](O)C[C@@H]1n1cnc2c(=O)[nH]c(N)nc21,Potency,[1],inactive
same,Potency,[2],inactive
same,Potency,[3],inactive
CN(c1nccc(=O)[nH]1)C1CCN(c2nc3ccccc3n2Cc2ccc(F)cc2)CC1,Potency,[1],inactive
same,Potency,[3],inactive
CN1CCN(CCC=C2c3ccccc3Sc3ccc(S(=O)(=O)N(C)C)cc32)CC1,Potency,[2],inactive
same,Potency,[5],11.2 µM (active)
CC(=O)S[C@@H]1CC2=CC(=O)CC[C@]2(C)[C@H]2CC[C@@]3(C)[C@@H](CC[C@@]34CCC(=O)O4)[C@H]12,Potency,[2],inactive
same,Potency,[3],inactive
COc1ccc(-c2ccc3cc(C(=O)O)ccc3c2)cc1C12CC3CC(CC(C3)C1)C2,Potency,[1],inactive
same,Potency,[3],inactive
C=CCN1C[C@H](C(=O)N(CCCN(C)C)C(=O)NCC)C[C@@H]2c3cccc4[nH]cc(c34)C[C@H]21,Potency,[1],inactive
same,Potency,[3],inactive
CN1[C@@H]2CC[C@H]1CC(OC(c1ccccc1)c1ccccc1)C2 (stereo partly drawn),Potency,[1],inactive
same,Potency,[2],14.1 µM (active)
same,Potency,[3],inactive
same,Potency,[5],inactive
O=c1[nH]c(=O)n([C@H]2C[C@H](O)[C@@H](CO)O2)cc1Br,Potency,[1],inactive
same,Potency,[3],inactive
CNCCC=C1c2ccccc2CCc2ccccc21,Potency,[3],inactive
same,Potency,[5],inactive
CCN(CC)CC#CCOC(=O)C(O)(c1ccccc1)C1CCCCC1 (stereo not drawn),Potency,[1],inactive
same,Potency,[3],inactive
Cc1nc2ccc(CN(C)c3ccc(C(=O)N[C@@H](CCC(=O)O)C(=O)O)s3)cc2c(=O)[nH]1,Potency,[1],inactive
same,Potency,[2],inactive
same,Potency,[3],inactive
